One may read the inhibition as the change of the read-out against control, counted positive when it falls.

Assay [1] has as its system Epidermal growth factor receptor (Homo sapiens), P00533 [T790M]. The conditions noted are these: at 1 µM.
Assay [2] concerns Epidermal growth factor receptor (Homo sapiens), P00533 [L858R,T790M]. The conditions noted are these: at 0.1 µM.
Assay [3] shares this test system. To be noted: at 1 µM.
Assay [4] has as its target Ephrin type-A receptor 2 (Homo sapiens) (UniProt P29317). To be noted: at 0.1 µM.
Assay [5] shares this target. To be noted: at 1 µM.
The target of assay [6] is T1, Ephrin type-A receptor 3 (Homo sapiens) (UniProt P29320).
T1 sequence (whole entry): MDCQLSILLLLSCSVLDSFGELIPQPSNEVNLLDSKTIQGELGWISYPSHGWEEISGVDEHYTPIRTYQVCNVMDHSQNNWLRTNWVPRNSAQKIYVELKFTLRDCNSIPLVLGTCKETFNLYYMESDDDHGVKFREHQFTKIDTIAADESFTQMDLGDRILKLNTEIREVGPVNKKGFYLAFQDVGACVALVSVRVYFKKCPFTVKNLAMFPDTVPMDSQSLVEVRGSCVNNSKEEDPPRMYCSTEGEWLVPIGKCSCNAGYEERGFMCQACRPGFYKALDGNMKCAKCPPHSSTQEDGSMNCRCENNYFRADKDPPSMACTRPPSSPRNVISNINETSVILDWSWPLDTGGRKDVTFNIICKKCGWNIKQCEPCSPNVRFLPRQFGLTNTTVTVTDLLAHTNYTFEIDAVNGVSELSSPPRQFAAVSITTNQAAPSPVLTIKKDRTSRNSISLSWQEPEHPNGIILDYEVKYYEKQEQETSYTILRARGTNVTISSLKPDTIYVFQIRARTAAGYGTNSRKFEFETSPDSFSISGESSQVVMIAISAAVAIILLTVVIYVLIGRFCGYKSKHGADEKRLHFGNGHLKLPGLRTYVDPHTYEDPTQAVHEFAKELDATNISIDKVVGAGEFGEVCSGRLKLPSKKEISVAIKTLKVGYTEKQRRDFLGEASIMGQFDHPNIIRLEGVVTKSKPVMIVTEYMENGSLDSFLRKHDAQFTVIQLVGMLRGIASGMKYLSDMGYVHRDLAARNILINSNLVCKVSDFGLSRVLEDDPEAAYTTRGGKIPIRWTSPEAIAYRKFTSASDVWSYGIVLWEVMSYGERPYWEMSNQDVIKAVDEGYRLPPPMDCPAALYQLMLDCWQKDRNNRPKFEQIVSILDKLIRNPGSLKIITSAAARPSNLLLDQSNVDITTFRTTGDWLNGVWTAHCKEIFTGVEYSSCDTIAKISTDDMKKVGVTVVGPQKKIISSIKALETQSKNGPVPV
To be noted: at 0.1 µM.

In assay [7] the target is T1, Ephrin type-A receptor 3 (Homo sapiens). To be noted: at 1 µM.
For assay [8], the target named is Ephrin type-A receptor 4 (Homo sapiens) (UniProt P54764). To be noted: at 0.1 µM.
Assay [9] has the same target. To be noted: at 1 µM.
The target in assay [10] is T2, Ephrin type-B receptor 2 (Homo sapiens) (UniProt P29323).
T2 sequence (whole entry): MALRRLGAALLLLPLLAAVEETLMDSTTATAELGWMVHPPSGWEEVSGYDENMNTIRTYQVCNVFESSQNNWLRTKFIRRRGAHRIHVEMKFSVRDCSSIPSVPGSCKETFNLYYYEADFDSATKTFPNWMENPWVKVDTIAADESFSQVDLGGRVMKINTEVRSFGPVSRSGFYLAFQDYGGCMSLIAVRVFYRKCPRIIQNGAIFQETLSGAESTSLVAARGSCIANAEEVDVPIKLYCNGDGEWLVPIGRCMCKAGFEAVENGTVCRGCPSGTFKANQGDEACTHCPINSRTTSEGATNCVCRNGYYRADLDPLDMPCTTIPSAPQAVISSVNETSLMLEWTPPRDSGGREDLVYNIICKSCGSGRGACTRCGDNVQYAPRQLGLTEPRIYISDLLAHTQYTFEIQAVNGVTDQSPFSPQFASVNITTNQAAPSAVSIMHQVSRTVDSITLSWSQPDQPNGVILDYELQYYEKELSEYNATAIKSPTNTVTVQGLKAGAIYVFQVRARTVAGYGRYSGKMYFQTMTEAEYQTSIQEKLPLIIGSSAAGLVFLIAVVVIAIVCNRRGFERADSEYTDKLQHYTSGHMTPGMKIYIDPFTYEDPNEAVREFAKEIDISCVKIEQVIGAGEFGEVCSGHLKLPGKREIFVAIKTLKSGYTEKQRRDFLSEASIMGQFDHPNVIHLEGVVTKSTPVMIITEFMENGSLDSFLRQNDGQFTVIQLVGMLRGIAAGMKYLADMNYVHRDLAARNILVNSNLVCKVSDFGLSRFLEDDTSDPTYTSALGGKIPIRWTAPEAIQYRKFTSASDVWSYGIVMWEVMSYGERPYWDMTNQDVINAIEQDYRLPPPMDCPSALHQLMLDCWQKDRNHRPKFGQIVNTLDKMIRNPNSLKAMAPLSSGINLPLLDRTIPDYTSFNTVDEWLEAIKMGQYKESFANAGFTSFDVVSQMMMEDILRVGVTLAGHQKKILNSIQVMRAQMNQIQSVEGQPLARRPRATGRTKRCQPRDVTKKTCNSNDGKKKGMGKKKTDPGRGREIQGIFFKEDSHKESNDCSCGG
The conditions noted are these: at 0.1 µM.

In assay [11] the target is T2, Ephrin type-B receptor 2 (Homo sapiens). To be noted: at 1 µM.
The target in assay [12] is T3, Ephrin type-B receptor 3 (Homo sapiens) (UniProt P54753).
T3 sequence (whole entry): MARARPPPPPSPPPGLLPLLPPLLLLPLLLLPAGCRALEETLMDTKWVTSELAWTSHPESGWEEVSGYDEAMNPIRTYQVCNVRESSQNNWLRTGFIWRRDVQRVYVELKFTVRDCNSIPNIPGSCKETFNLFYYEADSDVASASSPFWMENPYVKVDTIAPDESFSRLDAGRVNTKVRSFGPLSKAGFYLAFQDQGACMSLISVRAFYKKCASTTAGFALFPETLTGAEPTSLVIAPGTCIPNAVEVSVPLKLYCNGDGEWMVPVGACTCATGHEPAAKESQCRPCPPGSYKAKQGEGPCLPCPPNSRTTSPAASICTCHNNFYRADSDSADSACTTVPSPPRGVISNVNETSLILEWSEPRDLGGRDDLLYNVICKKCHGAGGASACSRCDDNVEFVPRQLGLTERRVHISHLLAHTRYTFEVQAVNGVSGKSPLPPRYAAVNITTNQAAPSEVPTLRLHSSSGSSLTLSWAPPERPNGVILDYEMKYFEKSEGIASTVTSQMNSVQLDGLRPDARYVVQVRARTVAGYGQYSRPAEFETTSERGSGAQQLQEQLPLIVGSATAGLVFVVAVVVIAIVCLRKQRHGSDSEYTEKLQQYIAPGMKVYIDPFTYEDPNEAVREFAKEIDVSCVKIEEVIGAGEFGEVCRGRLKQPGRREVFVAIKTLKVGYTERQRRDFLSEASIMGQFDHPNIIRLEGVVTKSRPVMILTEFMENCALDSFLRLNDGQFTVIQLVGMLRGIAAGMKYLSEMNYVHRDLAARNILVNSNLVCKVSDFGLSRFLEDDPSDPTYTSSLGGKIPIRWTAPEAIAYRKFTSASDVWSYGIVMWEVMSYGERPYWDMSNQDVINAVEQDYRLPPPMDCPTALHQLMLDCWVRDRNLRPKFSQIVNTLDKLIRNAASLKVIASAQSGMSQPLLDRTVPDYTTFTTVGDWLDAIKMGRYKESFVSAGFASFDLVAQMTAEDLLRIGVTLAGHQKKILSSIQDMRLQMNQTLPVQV
The conditions noted are these: at 0.1 µM.

Assay [13] addresses T3, Ephrin type-B receptor 3 (Homo sapiens). The conditions noted are these: at 1 µM.
The target in assay [14] is T4, Ephrin type-B receptor 4 (Homo sapiens) (UniProt P54760).
T4 sequence (whole entry): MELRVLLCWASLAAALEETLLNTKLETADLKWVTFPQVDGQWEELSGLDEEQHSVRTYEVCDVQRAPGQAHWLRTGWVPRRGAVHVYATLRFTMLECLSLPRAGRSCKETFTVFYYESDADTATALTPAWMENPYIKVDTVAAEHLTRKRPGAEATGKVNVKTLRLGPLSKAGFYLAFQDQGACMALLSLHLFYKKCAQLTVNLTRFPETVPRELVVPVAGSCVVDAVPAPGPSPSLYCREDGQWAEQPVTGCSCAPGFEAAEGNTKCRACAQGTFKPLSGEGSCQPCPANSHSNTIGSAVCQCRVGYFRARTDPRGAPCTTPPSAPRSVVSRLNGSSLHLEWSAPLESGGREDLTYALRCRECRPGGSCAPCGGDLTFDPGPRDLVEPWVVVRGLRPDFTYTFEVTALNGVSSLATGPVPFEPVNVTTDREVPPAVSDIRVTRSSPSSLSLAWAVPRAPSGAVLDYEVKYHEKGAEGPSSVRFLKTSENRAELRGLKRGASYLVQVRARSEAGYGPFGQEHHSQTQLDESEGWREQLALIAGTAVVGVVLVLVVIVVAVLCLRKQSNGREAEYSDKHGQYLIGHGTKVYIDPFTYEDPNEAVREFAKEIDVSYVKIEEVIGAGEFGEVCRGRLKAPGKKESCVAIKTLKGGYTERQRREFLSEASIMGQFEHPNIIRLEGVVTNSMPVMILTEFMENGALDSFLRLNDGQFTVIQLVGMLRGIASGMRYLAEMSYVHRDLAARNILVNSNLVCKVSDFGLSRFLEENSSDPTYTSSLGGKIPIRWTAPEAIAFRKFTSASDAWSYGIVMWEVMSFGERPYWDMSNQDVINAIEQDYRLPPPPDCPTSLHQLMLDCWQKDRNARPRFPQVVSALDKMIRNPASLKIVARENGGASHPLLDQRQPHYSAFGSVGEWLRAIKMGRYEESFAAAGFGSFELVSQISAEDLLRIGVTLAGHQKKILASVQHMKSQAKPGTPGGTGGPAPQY
To be noted: at 0.1 µM.

The target in assay [15] is T4, Ephrin type-B receptor 4 (Homo sapiens). The conditions noted are these: at 1 µM.
Assay [16] has as its target Receptor tyrosine-protein kinase erbB-2 (Homo sapiens) (UniProt P04626). The conditions noted are these: at 0.1 µM.
Assay [17] has the same target. The conditions noted are these: at 1 µM.
In assay [18] the target is Receptor tyrosine-protein kinase erbB-4 (Homo sapiens) (UniProt Q15303). The conditions noted are these: at 0.1 µM.
Assay [19] shares this target. The conditions noted are these: at 1 µM.
Assay [20] deals with Tyrosine-protein kinase Fer (Homo sapiens) (UniProt P16591). To be noted: at 0.1 µM.
Sequence of Tyrosine-protein kinase Fer (Homo sapiens) (P16591 whole entry, looked up): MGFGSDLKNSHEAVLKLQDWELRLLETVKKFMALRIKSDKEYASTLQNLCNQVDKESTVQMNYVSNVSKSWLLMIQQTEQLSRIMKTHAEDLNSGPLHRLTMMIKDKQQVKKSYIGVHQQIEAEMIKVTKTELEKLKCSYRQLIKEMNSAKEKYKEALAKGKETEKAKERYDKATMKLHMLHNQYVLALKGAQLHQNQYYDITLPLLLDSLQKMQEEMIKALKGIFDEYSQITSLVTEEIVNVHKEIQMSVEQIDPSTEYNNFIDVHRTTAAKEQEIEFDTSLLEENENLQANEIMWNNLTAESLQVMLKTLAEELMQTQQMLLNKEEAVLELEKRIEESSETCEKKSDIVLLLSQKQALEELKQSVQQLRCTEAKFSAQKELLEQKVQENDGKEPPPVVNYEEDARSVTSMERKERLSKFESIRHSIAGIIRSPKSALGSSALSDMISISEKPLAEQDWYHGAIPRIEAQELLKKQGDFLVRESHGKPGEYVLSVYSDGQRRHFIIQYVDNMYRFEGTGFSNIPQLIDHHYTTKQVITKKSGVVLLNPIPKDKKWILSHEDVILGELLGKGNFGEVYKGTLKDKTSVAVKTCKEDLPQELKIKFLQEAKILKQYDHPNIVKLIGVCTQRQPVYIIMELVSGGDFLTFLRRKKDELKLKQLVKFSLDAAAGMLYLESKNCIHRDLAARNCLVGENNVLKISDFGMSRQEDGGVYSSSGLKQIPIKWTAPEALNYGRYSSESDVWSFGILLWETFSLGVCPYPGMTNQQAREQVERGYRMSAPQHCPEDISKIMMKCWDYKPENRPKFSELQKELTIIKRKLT

Sequence of Epidermal growth factor receptor (Homo sapiens), P00533 [T790M] (P00533 whole entry T790M): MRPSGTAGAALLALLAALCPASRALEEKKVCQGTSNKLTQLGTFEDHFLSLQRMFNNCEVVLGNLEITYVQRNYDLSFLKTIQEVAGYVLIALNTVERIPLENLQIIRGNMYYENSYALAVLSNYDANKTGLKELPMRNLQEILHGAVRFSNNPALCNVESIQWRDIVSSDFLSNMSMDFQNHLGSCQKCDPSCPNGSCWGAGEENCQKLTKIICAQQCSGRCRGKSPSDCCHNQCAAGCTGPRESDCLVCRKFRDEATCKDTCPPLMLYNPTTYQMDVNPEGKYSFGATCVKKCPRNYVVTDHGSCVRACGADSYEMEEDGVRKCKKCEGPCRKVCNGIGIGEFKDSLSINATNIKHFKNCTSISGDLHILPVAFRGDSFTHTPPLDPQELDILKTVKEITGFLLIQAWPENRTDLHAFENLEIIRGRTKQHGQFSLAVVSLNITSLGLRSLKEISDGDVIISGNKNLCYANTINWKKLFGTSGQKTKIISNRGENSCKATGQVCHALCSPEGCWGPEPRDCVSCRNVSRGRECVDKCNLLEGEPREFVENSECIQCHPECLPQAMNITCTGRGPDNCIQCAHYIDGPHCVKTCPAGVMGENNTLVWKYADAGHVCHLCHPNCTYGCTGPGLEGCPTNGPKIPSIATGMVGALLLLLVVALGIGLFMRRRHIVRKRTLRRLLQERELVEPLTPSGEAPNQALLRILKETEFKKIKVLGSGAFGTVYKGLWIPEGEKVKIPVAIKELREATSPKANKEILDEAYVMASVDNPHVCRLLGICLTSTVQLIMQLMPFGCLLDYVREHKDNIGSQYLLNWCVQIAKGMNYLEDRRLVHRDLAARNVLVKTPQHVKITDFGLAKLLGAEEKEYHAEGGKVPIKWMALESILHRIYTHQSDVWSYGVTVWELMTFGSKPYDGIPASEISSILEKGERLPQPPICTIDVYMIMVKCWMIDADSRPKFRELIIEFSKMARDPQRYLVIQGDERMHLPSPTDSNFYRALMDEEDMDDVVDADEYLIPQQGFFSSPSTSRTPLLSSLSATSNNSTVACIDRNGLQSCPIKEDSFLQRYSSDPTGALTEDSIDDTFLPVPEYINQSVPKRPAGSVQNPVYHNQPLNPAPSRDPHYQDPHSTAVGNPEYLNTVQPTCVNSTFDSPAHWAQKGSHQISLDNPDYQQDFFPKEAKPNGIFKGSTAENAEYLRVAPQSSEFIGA
Sequence of Epidermal growth factor receptor (Homo sapiens), P00533 [L858R,T790M] (P00533 whole entry T790M/L858R, looked up): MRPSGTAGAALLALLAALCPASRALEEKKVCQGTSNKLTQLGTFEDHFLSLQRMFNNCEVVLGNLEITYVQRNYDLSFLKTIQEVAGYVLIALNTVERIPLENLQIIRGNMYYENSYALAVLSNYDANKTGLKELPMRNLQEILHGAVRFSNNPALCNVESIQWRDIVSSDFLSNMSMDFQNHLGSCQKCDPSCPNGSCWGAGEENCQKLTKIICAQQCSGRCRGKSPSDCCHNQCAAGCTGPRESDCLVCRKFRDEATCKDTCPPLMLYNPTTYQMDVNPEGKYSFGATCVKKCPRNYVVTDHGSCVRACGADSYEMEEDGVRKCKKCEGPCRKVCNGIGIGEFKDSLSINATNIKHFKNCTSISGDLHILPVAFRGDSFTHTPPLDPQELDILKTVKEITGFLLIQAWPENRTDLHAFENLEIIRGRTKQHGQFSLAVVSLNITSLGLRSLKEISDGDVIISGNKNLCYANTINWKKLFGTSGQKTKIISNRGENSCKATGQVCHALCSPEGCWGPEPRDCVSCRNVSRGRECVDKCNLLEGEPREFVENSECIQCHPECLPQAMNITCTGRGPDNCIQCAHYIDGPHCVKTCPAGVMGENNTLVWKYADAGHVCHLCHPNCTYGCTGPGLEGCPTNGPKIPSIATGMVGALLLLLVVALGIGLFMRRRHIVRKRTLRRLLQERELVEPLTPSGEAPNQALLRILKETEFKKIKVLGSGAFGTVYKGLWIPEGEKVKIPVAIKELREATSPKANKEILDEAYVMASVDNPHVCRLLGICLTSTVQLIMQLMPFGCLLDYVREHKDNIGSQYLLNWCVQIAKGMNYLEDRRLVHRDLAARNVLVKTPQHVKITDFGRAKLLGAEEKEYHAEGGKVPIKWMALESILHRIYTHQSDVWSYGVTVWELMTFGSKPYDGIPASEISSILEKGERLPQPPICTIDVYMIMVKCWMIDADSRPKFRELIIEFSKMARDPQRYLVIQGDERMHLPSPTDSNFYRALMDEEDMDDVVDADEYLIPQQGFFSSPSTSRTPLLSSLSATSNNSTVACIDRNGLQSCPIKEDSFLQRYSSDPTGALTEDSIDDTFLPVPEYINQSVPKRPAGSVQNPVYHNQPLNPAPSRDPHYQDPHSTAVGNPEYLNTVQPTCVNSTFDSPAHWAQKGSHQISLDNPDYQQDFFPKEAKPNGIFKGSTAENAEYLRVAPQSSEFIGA
Sequence of Receptor tyrosine-protein kinase erbB-2 (Homo sapiens) (P04626 whole entry): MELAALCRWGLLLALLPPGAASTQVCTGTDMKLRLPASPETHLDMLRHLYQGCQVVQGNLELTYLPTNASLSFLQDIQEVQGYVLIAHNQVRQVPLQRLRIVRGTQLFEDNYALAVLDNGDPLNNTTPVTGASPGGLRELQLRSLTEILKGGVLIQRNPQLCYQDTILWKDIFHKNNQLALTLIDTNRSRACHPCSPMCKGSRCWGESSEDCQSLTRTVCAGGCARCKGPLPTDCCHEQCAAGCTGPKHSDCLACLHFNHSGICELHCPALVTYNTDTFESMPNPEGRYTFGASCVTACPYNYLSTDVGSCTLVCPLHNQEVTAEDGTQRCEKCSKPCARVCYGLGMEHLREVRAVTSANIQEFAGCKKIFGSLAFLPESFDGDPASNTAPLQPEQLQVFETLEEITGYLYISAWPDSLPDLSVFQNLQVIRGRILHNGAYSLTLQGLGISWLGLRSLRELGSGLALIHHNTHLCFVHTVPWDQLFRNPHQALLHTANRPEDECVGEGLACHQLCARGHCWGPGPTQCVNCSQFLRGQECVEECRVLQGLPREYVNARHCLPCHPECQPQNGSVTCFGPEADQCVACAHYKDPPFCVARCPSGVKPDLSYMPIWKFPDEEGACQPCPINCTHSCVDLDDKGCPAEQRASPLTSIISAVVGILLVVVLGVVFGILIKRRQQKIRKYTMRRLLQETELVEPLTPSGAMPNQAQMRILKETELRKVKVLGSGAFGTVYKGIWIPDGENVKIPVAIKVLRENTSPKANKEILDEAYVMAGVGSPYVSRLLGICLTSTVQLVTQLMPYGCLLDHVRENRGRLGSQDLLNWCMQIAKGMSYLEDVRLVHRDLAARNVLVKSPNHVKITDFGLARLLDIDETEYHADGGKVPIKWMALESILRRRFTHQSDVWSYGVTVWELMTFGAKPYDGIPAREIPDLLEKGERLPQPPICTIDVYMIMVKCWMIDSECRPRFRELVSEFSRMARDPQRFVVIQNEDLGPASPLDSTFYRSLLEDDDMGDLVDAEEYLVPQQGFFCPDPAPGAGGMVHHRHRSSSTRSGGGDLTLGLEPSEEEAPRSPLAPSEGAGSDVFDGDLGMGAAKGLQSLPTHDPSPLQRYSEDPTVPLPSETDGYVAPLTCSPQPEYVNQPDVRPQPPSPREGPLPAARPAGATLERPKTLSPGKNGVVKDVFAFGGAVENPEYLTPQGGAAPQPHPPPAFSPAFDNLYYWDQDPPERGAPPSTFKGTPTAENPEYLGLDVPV

In the case of `CCS(=O)(=O)c1ccc(OC)c(Nc2ncc(-c3ccccc3Cl)o2)c1`, the inhibition was 3.29% in assay [1]; -1.69% in [2]; -0.03% in [3]; 1.32% in assay [4]; 1.73% in [5]; 5.46% in assay [6]. In addition, the inhibition in [7] amounted to 4.36%; in assay [8], 5.58%; in assay [9], 9.33%; in assay [10] it was 4.99%; in assay [11], 8.86%; in [12] it was 4.07%. Further, the inhibition in [13] is 3.23%; in assay [14] it was 1.77%; in assay [15], 1.22%; in [16], -1.67%; in [17], 1.42%; in [18], 4.14%. In addition, the inhibition was 4.95% in [19] and -0.76% in assay [20].

Turning to `C[C@@H](Oc1cc(-n2cnc3ccc(OCC4CCN(C)CC4)cc32)sc1C(N)=O)c1ccccc1Cl`, the inhibition is 3.47% in assay [1]; -2.11% in assay [2]; 7.41% in assay [3]; 1.42% in assay [4]; 1.71% in assay [5]; 3.99% in assay [6]. Moreover, the inhibition in assay [7] was 4.27%; in assay [8], 8.9%; in [9], 11.6%; in assay [10], 9.82%; in assay [11], 8.25%; in [12] it was 2.8%. The inhibition in [13] is 6.12%; in assay [14] it was 5.24%; in [15], 3.86%; in assay [16], 41.4%; in assay [17] it was 4.61%; in [18], 9.63%. Further, the inhibition in assay [19] is 13.1%; in assay [20], 1.28%.

For `Fc1ccc(-c2ncn(C3CCNCC3)c2-c2ccnc(Oc3ccc4c(c3)OCO4)n2)cc1`, the inhibition in assay [1] worked out at 6.05%; in assay [2], 1.3%; in [3], 7.04%; in [4], 3.08%; in assay [5] it was 2.37%; in [6], 3.63%. Further, the inhibition in [7] stood at 10.3%; in assay [8], 11.3%; in assay [9] it was 15.4%; in [10], 10.6%; in [11], 16.5%; in assay [12] it was 5.97%. The inhibition in [13] is 3.71%; in assay [14], 1.53%; in assay [15], 3.9%; in [16], -0.35%; in assay [17], 12%; in [18], 10.6%. Further, the inhibition was found to be 19.3% in assay [19] and 6.11% in assay [20].

For the origin of these results see ChEMBL document CHEMBL1961873, “Compounds: GSK PKIS; Assays: Nanosyn kinase panel” (2012).
